A short description of test [1]: P-glycoprotein substrates identified in KB-8-5-11 adenocarcinoma cell line, qHTS therapeutic library screen (AID 1346987). Note: nearly all actives have a fitted effect of over 65% in size. Note: potency is the fitted concentration of half-maximal effect. An outline of the steps:
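KB-8-5-11, a colchicine-selected P-gp-overexpressing KB-3-1 subline, was grown without colchicine for the assay. Cells were seeded at 500 cells/well, dosed in concentration-response and incubated 72 h at 37 degree C, 5% CO2. Viability was read by CellTiter-Glo luminescence.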

The nature of test [2]: NS1 protein of Zika virus - qHTS assay to identify small molecule inhibitors in human HEK 293 cells (AID 1347053). Note: nearly all actives have a fitted effect of over 55% in size. Note: potency is the fitted concentration of half-maximal effect. A digest of the protocol: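 Following 20 h seeding, HEK 293 cells took compound, then 1 h later ZIKV MR766 (MOI = 0.5). Incubation ran 24 h at 37 C before TR-FRET detection of NS1; a drop in signal indicates inhibition.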
A short description of test [3]: qHTS of pediatric cancer cell lines to identify multiple opportunities for drug repurposing: Primary screen for TC32 cells (AID 1347089). Note: nearly all actives have a fitted effect of over 60% in size. Note: potency is the fitted concentration of half-maximal effect. An outline of the steps:
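qHTS, TC32, 48 h drug treatment, CellTiter-Glo luminescence as a proxy for metabolically active cells; primary top concentration 46 µM (MIPE 11-pt, NPC 8-pt); confirmatory 11-pt.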

Test [4] is described as follows: qHTS of pediatric cancer cell lines to identify multiple opportunities for drug repurposing: Primary screen for SJ-GBM2 cells (AID 1347091). Note: potency is the fitted concentration of half-maximal effect. An outline of the steps: (§1)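 Eight- or eleven-point concentration series, 48 h treatment at 37 degrees C in growth media; readout CellTiter-Glo luminescence. Potency and efficacy were taken from the concentration-response curves.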

Test [5] in a line: qHTS of pediatric cancer cell lines to identify multiple opportunities for drug repurposing: Primary screen for A673 cells (AID 1347092). Note: nearly all actives have a fitted effect of over 45% in size. Note: potency is the fitted concentration of half-maximal effect. A digest of the protocol: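 Luminescence from CellTiter-Glo, taken after 15 min at room temperature, served as the proxy for metabolically active cells following 48 h treatment. Both potency and efficacy were taken from curves fitted to the titration data.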

Test [6] is described as follows: qHTS of pediatric cancer cell lines to identify multiple opportunities for drug repurposing: Primary screen for BT-37 cells (AID 1347094). Note: potency is the fitted concentration of half-maximal effect. A digest of the protocol:
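Viability was measured as metabolically active cells after 48 hours of treatment, read by CellTiter-Glo luminescence. Compounds were tested at multiple final concentrations, giving concentration-response curves.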

Test [7] in a line: qHTS of pediatric cancer cell lines to identify multiple opportunities for drug repurposing: Primary screen for DAOY cells (AID 1347090). Note: nearly all actives have a fitted effect of over 55% in size. Note: potency is the fitted concentration of half-maximal effect. An outline of the steps: as §1
A short description of test [8]: qHTS of pediatric cancer cell lines to identify multiple opportunities for drug repurposing: Primary screen for SK-N-MC cells (AID 1347093). Note: potency is the fitted concentration of half-maximal effect. An outline of the steps: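 Metabolically active cells were quantified by ATP-dependent luminescence (CellTiter-Glo, 15 min at room temperature) following 48 h treatment. Cells had been plated at 500-1,000 per well and settled for 5 h beforehand.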

Test [9] concerns the target Atrial natriuretic peptide receptor 1 (Homo sapiens) (UniProt P16066). Description: Natriuretic polypeptide receptor (hNpr1) antagonism - Pilot screen (AID 1347049; calls by dose curve;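 note: agonist-evoked cGMP luminescence read 20 min after hNppA addition; potency is the fitted concentration of half-maximal effect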). An outline of the steps:
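HEK293 cells co-expressing hNpr1 and the GloSensor pGS-40F cGMP luciferase sensor were preloaded with 2% GloSensor reagent for 2 h. Compounds were added for 30 min at room temperature, then cells were stimulated with 0.1 nM hNppA for 20 min before luminescence readout.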

The target of test [10] is Atrial natriuretic peptide receptor 2 (Homo sapiens) (UniProt P20594). Briefly: Natriuretic polypeptide receptor (hNpr2) antagonism - Pilot subtype selectivity assay (AID 1347050; calls by dose curve; note: potency is the fitted concentration of half-maximal effect). A digest of the protocol:
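cGMP-sensor HEK293/hNpr2 cells; 2% GloSensor reagent 2 h RT; compounds 30 min; baseline luminescence read; 1 nM hNppC agonist 20 min RT; final luminescence read by CCD camera. Antagonism = reduced post-agonist signal.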

In test [11] the target is T1, Tyrosine-protein phosphatase non-receptor type substrate 1 (Homo sapiens) + Leukocyte surface antigen CD47 (Homo sapiens) (UniProt P78324+Q08722). Description: CD47-SIRPalpha protein protein interaction - LANCE assay qHTS validation (AID 1347057; active = well fitted curve in the direction sought with a large enough effect in the signal ratio, with a control signal flat, not every such curve was filed as active; the % refers to the signal ratio; note: series mostly up to about 38 µM). A digest of the protocol: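 First, His-tagged CD47 and Eu-labelled anti-His antibody met the compound for 30 min; next, site-specifically biotinylated SIRPalpha was added for 30 min; finally streptavidin-APC was added before reading the TR-FRET ratio.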

For test [12], the target named is T1, Tyrosine-protein phosphatase non-receptor type substrate 1 (Homo sapiens) + Leukocyte surface antigen CD47 (Homo sapiens). Description: CD47-SIRPalpha protein protein interaction - HTRF assay qHTS validation (AID 1347058; active = well fitted curve in the direction sought with a large enough effect in the signal ratio, not every such curve was filed as active; the % refers to the signal ratio; note: series mostly up to about 38 µM). A digest of the protocol: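 TR-FRET read (Ch1/Ch2 ratio) of soluble extracellular CD47 and Avi-biotinylated SIRPalpha domains in PBS pH 7.4 with 0.05% IGEPAL; 7-point compound titration. Sequential 30 min room-temperature steps; non-biotinylated SIRPalpha as control inhibitor.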

For test [13] the target is unchanged. Briefly: CD47-SIRPalpha protein protein interaction - Alpha assay qHTS validation (AID 1347059).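 Note: bead proximity luminescence from CD47 binding SIRPalpha after compound preincubation with SIRPalpha.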 An outline of the steps:
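Soluble extracellular domains: Avi-tag biotinylated SIRPalpha (25 nM) preincubated 30 min RT with compound, then 6His-CD47 (12.5 nM) 30 min; Ni-NTA acceptor and streptavidin donor beads (10 ug/mL) 30 min, AlphaScreen read. PBS pH 7.4, 0.05% IGEPAL.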

Test [14] addresses Parathyroid hormone/parathyroid hormone-related peptide receptor (Homo sapiens) (UniProt Q03431). Description: qHTS for PTHR1 Agonists: Optimization Screen against the NCGC LOPAC library (AID 1347079).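 Note: GloSensor cAMP luminescence in HEK-293 GP2 cells expressing human PTHR1 with IBMX.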 An outline of the steps:
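Agonist readout: GloSensor cAMP luminescence, read after 15 min at room temperature. HEK-293-derived GP2 line carries PTHR1; compounds tested as a titration for 1 hr at 37C in presence of IBMX. M-PTH (1-15) served as control.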

For 25 molecules, Potency and outcome results are on record in PubChem BioAssay (NCATS).

Structures are written as SMILES. Where “and” joins values, the source holds several entries; their conditions need not be identical. Equal values may be shown once. Records with an inconclusive call do not appear. More than one record can exist for a structure, and the calls need not agree. Calls of active or inactive are those of the source. Unless noted, calls come from the whole dose curve; as a rule, active = well fitted curve in the direction sought with a large enough effect; inconclusive = small, poorly fitted or top-dose-only effect, or another doubt; inactive = no such curve, though single readings can be large; an effect the other way counts as inactive or inconclusive.

T1 sequence (P78324 whole entry, looked up): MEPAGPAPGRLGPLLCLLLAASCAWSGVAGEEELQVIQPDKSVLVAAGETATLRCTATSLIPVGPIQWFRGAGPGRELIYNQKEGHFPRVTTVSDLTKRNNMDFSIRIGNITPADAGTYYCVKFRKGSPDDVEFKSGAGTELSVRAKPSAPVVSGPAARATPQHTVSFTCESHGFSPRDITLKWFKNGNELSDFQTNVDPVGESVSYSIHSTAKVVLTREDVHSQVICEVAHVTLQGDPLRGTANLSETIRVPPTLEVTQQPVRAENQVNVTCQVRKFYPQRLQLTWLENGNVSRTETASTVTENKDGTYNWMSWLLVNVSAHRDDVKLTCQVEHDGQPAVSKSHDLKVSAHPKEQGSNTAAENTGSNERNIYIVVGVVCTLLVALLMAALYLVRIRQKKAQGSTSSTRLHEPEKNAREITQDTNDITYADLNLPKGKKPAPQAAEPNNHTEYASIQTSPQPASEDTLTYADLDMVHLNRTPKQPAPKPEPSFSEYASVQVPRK
T1 sequence (Q08722 whole entry, looked up): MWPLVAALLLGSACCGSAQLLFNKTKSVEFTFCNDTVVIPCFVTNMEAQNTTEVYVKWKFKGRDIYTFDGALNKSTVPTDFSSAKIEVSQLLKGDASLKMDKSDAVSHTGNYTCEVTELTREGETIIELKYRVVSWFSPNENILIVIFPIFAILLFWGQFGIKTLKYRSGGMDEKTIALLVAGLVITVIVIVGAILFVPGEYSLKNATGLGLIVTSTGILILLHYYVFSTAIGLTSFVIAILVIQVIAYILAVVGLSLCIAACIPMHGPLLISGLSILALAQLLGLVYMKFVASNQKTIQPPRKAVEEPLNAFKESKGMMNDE
Parathyroid hormone/parathyroid hormone-related peptide receptor (Homo sapiens), sequence (Q03431 whole entry, looked up): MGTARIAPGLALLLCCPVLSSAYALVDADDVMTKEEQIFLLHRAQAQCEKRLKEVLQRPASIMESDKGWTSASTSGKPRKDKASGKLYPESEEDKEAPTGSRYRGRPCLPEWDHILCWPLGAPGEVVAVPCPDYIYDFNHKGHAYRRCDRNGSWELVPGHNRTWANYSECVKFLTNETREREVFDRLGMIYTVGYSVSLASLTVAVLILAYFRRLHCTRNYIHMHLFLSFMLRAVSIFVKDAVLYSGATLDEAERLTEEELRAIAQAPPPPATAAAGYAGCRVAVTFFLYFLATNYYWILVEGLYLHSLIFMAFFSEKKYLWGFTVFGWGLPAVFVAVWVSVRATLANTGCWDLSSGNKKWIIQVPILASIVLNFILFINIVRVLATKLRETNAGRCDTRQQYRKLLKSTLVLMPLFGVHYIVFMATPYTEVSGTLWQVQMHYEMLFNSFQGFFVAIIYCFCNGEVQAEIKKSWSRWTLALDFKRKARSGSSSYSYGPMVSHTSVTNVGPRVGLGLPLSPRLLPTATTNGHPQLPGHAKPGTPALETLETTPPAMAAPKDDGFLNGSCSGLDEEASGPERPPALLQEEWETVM
Atrial natriuretic peptide receptor 1 (Homo sapiens), sequence (P16066 whole entry, looked up): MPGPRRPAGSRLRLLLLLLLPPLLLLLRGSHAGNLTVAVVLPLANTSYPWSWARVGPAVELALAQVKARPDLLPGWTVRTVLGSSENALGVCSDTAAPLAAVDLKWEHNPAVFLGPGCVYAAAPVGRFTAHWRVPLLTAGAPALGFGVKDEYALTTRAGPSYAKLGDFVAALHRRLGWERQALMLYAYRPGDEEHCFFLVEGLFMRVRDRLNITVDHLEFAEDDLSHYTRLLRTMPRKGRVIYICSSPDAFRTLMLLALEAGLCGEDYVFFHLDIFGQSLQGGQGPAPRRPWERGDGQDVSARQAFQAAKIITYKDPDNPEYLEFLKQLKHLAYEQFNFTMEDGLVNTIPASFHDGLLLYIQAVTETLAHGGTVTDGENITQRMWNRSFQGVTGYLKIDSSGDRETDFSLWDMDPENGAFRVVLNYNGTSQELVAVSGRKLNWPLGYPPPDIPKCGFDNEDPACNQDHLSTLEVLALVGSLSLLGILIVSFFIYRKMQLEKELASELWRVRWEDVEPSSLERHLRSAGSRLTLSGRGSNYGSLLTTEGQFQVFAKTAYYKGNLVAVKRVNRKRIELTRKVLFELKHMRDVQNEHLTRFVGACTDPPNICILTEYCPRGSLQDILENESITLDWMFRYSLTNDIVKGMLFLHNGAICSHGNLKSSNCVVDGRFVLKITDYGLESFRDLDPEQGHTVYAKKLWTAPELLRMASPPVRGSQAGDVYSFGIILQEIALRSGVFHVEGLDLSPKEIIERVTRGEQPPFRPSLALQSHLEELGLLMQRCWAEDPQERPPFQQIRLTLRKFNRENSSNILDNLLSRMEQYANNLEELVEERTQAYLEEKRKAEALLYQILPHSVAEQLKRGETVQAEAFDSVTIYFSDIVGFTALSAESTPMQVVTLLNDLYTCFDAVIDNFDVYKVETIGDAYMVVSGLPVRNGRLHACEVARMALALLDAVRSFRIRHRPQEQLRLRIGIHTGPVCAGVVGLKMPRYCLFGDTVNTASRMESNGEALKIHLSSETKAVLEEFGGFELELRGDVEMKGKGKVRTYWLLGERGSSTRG
Atrial natriuretic peptide receptor 2 (Homo sapiens), sequence (P20594 whole entry, looked up): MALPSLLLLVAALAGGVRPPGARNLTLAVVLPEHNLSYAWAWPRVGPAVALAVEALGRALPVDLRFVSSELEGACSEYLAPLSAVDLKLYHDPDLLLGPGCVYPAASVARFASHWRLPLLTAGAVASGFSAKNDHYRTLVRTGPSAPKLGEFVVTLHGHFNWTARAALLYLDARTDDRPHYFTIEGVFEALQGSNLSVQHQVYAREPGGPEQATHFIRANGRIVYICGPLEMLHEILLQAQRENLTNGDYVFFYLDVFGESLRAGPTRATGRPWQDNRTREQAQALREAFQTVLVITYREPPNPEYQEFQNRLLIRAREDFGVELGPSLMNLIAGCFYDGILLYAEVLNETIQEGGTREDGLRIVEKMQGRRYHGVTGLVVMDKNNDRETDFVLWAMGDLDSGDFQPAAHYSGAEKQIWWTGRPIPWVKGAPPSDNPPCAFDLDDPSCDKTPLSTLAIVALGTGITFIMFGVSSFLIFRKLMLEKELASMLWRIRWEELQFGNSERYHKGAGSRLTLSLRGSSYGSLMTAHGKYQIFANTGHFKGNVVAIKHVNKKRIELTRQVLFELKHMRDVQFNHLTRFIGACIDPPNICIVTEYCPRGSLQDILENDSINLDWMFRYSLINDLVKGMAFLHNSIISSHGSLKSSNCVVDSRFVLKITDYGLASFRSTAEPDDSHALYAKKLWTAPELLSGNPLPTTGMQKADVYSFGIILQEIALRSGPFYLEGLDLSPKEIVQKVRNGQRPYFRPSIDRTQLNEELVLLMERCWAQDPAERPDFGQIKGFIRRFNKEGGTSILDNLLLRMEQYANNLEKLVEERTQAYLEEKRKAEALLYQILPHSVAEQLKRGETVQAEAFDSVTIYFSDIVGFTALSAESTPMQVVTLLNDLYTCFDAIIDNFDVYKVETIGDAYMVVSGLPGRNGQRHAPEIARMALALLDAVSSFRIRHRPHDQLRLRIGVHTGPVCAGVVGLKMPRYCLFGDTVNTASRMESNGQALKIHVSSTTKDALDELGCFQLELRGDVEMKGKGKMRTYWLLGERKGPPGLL

Regarding `CCOC(=O)[C@H](CCc1ccccc1)N[C@H]1CCc2ccccc2N(CC(=O)O)C1=O`, the Potency entry was “inactive and 23.5 µM (active)” in [1]; 23.5 µM (active) in test [4]. For the same molecule, the Potency result in test [2] and in [3] was “inactive” in each case.

Regarding `O=C(O)c1cccnc1`, the Potency entry in [1], in [2], in [4], in test [5] and in test [6] was “inactive” each time.

With `C[C@@H](NCCCc1cccc(C(F)(F)F)c1)c1cccc2ccccc12`, in [1], the Potency result was “inactive and 20.6 µM (active)”. The Potency entry in test [2], in test [4], in [5] and in [6] was “inactive” each time.

Consider `NCCCC(O)(P(=O)(O)O)P(=O)(O)O`, for which the Potency result in [1], in test [2], in test [7], in test [4], in test [5] and in [8] was “inactive” throughout. Moreover, the Potency result in [6] was “inactive”.

In the case of `Oc1c(Cl)cc(Cl)c2cccnc12`, the Potency in [1] was 1.46 µM (active); in [7], 4.22 µM (active) and 9.35 µM (active); in test [4], 8.41 µM (active) and 11.8 µM (active); in test [5], 2.66 µM (active) and 9.35 µM (active); in test [8], 4.73 µM (active) and 9.35 µM (active); in test [6], 24.6 µM (active) and 27.3 µM (active).

For the molecule `COC(=O)Nc1nc2ccc(S(=O)c3ccccc3)cc2[nH]1` (stereo not drawn), the Potency is 10.5 µM (active) in [1]; 1.18 µM (active) in [3]; 596 nM (active) and 14.8 µM (active) in [4]; 841 nM (active) and 9.35 µM (active) in [5]; 376 nM (active) and 8.33 µM (active) in test [8]; 1.55 µM (active) in test [6]. In addition, the Potency entry in test [2] was “inactive”.

In the case of `COC(=O)Nc1nc2ccc(Sc3ccccc3)cc2[nH]1`, the Potency in test [1] is 495 nM (active) and 1.18 µM (active); in test [7], 1.06 µM (active); in [4], 0.833 µM (active); in test [5], 1.06 µM (active) and 935 nM (active); in test [8], 841 nM (active) and 590 nM (active); in [6], 1.74 µM (active) and 3.06 µM (active). Also, in test [2], the Potency result is “inactive”.

Consider `CC(C)(C)C(=O)OCOP(=O)(COCCn1cnc2c(N)ncnc21)OCOC(=O)C(C)(C)C`, for which the Potency result in [1] and in [2] was “inactive” in each case. In addition, the Potency in test [3] is 2.64 µM (active) and 10.4 µM (active); in test [5] it was 2.11 µM (active) and 743 nM (active); in test [8] it was 188 nM (active) and 1 nM (active); in test [6], 3.47 µM (active) and 10.9 µM (active).

For the molecule `OC(Cn1cncn1)(Cn1cncn1)c1ccc(F)cc1F`, the Potency result in test [1], in test [2], in test [4], in test [5], in [8] and in [6] was “inactive” throughout.

On to `CC1(C)[C@H](C(=O)O)N2C(=O)C[C@H]2S1(=O)=O`, for which the Potency result in test [1], in [2], in [4], in [5] and in [6] was “inactive” each time.

For the molecule `C[C@]12C=CC(=O)C=C1CC[C@@H]1[C@@H]2C(=O)C[C@@]2(C)[C@H]1CC[C@]2(O)C(=O)CO`, the Potency result in test [1], in [2], in test [3], in test [4], in test [5] and in [8] was “inactive” in each case. The Potency entry in test [6] is “inactive”.

`COc1cc(NCc2ccc3nc(N)nc(N)c3c2C)cc(OC)c1OC`: the Potency result in test [1] is “inactive and 5.8 µM (active)”; in test [3], 2.94 µM (active) and 33.3 nM (active); in [7], 3.72 µM (active) and 133 nM (active); in test [4], 2.64 µM (active) and 29.9 nM (active); in test [5], 3.72 µM (active) and 168 nM (active); in test [8] it was 332 nM (active) and 11.9 nM (active). The Potency in test [6] was 1.53 µM (active) and 69.2 nM (active).

`CCN(C)C(=O)Oc1cccc([C@H](C)N(C)C)c1`: the Potency entry in test [1], in test [2], in test [7], in test [4], in test [5] and in test [8] was “inactive” in each case. For the same molecule, the Potency entry in test [6] is “inactive”.

Take `C#CCN[C@@H]1CCc2ccccc21`: the Potency entry in test [1], in test [2], in test [4], in test [5], in test [8] and in test [6] was “inactive” throughout.

In the case of `CC(C)(C)NC(=O)[C@H]1CC[C@H]2[C@@H]3CC[C@H]4NC(=O)C=C[C@]4(C)[C@H]3CC[C@]12C`, the Potency result in test [1] and in test [2] was “inactive” in each case. The Potency in [4] is 14.8 µM (active).

Take `C[C@@H]1C[C@H]2[C@@H]3CCC4=CC(=O)C=C[C@]4(C)[C@@]3(Cl)[C@@H](O)C[C@]2(C)[C@@]1(OC(=O)c1ccco1)C(=O)CCl`: the Potency result in test [1] and in test [2] was “inactive” each time. Further, the Potency in [7] is 18.7 µM (active); in test [4] it was 9.35 µM (active); in test [5] it was 0.59 µM (active); in test [8] it was 2.96 µM (active); in test [6], 21.7 µM (active).

Take `NC(=O)c1cccnc1`: the Potency entry in test [2], in [3], in test [7], in test [4], in test [5] and in test [8] was “inactive” each time. Also, the Potency result in test [6] was “inactive”.

For `CO[C@@H]1[C@@H](OC(N)=O)[C@@H](O)[C@H](Oc2ccc3c(O)c(NC(=O)c4ccc(O)c(CC=C(C)C)c4)c(=O)oc3c2C)OC1(C)C`, the Potency entry in test [2], in [3], in [4], in test [5], in [8] and in test [6] was “inactive” throughout.

`CC[C@H](C)C(=O)O[C@H]1C[C@@H](C)C=C2C=C[C@H](C)[C@H](CC[C@@H]3C[C@@H](O)CC(=O)O3)[C@H]21`: the Potency result in [2] and in test [8] was “inactive” throughout. The Potency is 8.41 µM (active) and 9.35 µM (active) in test [7]; 9.44 µM (active) and 13.2 µM (active) in test [4].

`CCCc1cc(C(N)=S)ccn1`: the Potency result in test [2], in [3], in test [7], in test [4], in test [5] and in [8] was “inactive” in each case. Moreover, in [6], the Potency entry was “inactive”.

On to `CCCc1nc(C)c2c(=O)[nH]c(-c3cc(S(=O)(=O)N4CCN(CC)CC4)ccc3OCC)nn12`, for which the Potency result in [2] was “inactive and 10.5 µM (active)”. For the same molecule, the Potency entry in [3] is “inactive”.

For the molecule `O=c1cc(O)c(Cl)c[nH]1`, the Potency result in [2], in test [3], in test [4] and in test [6] was “inactive” each time.

On to `CCCCc1oc2ccc(NS(C)(=O)=O)cc2c1C(=O)c1ccc(OCCCN(CCCC)CCCC)cc1`, for which the Potency in [2] was 11.8 µM (active); in test [4] it was 11.8 µM (active); in [5] it was 1.18 µM (active); in test [8], 21.1 µM (active); in test [6], 17.2 µM (active) and 27.6 µM (active).

As for `Cc1ccc(S(=O)(=O)N[C@@H](Cc2ccccc2)C(=O)CCl)cc1`, the Potency was 12 µM (active) in [9]; 5.85 µM (active) in test [10]; 9.35 µM (active) in [4]; 14.8 µM (active) in [5]; 7.43 µM (active) in test [8]; 24.3 µM (active) in test [6]. Further, the Potency result in test [2] and in [3] was “inactive” each time. The result in test [11], in test [12], in test [13] and in test [14] was inactive.

On to `Nc1[nH]c(=O)ncc1F`, for which the Potency entry in test [2], in test [3], in test [7], in [4], in test [5] and in test [8] was “inactive” in each case.
